In PubChem BioAssay AID2597 (National Center for Advancing Translational Sciences (NCATS), 2010):
Inconclusive results are not listed. Unmarked numbers belong to inactive results. The source made the active and inactive calls. Calls follow the shape of the dose curve; as a rule, active = well fitted curve in the direction sought with a large enough effect; inconclusive = small, poorly fitted or top-dose-only effect, or effect the other way, or another doubt; inactive = no such curve, though single readings can be large or run the other way.

Molecular target: Lysosomal acid glucosylceramidase (Homo sapiens) (UniProt P04062)
Assay: qHTS Assay for Inhibitors and Activators of N370S glucocerebrosidase as a Potential Chaperone Treatment of Gaucher Disease: Purified N370S Glucocerebrosidase
Conditions: purified N370S GC, 4-MU-glucoside fluorescence, 40 min; series mostly up to 76.9 µM; activity change, negative = inhibition: at the top concentration
Description: NIH Chemical Genomics Center [NCGC] NIH Molecular Libraries Probe Production Centers Network [MLPCN] MLPCN Grant: MH086442-01 Assay Submitter (PI): Wei Zheng Glucocerebrosidase (GC) catalyzes the hydrolysis of beta-glucocerebroside to glucose and ceramide in lysosomes. Mutations in the glucocerebrosidase gene result in Gaucher disease, an autosomal recessive lysosomal storage disorder. Many of the mutations encountered in patients with Gaucher disease are missense alterations that may cause misfolding, decreased stability and/or mistrafficking of this lysosomal protein. […] These inhibitors include iminosugar analogs and three non-iminosugar inhibitors identified from a previous HTS of 62,000 compounds with the wild type recombinant enzyme. However, the enhancement of enzyme activity by the chaperone action of an enzyme inhibitor must be balanced against the direct inhibition of the enzyme. An enzyme activator could also function as a chaperone by binding to the enzyme and helping to correct its misfolding and mistrafficking. While activators for GC have not yet been identified, they may have better therapeutic potential than inhibitors. Therefore the discovery and development of chemical activators may provide a new strategy for the chaperone therapy. We have optimized a new assay using N370S mutant GC derived from the spleen of a Gaucher patient. […] In addition, the MLPCN compound library has expanded, which increases the chance of finding new and better probes. This assay characterizes compound activity using purified mutant enzyme instead of tissue homogenate. Compound activity differences may be due to the absence of endogenous cofactors found in tissue homogenate.
NCGC Assay Protocol Summary: This is a fluorogenic enzyme assay with 4-methylumbelliferyl-beta-D-glucopyranoside as the substrate and purified N370S glucocerebrosidase as the enzyme preparation. Upon the hydrolysis of this fluorogenic substrate, the resulting product, […] which can be detected by a standard fluorescence plate reader. Data were normalized to the controls for basal activity (without enzyme) and 100% activity (with enzyme). The AC50 values were determined from concentration-response data modeled with the standard Hill equation. Assay buffer: 50 mM citric acid (titrated with potassium phosphate to pH 5.0), 100 mM potassium chloride, 10 mM sodium chloride, 1 mM magnesium chloride, 0.01% Tween-20. 1536-well assay protocol: (1) Add 2 ul/well of glucocerebrosidase enzyme solution (5 nM final) (2) Add 23 nL compounds in DMSO solution. The final titration was 0.5 nM to 58 uM. (3) Add 2 ul of substrate (1 mM final) (4) Incubate at 37C for 40 min. (5) Add 2 ul stop solution (1M NaOH and 1M Glycine mixture, pH 10) (6) Detect the assay plate in a ViewLux plate reader (PerkinElmer) with Ex=365 nm and Em=440nm. Keywords: Glucocerebrosidase, beta-glucosidase, Gaucher Disease, pharmacological chaperone, chaperone therapy, high throughput screening, glucocerebrosidase inhibitor, MLSMR, MLSCN, NIH Roadmap, qHTS and NCGC

Chain of Lysosomal acid glucosylceramidase (Homo sapiens) (P04062 whole entry N409S): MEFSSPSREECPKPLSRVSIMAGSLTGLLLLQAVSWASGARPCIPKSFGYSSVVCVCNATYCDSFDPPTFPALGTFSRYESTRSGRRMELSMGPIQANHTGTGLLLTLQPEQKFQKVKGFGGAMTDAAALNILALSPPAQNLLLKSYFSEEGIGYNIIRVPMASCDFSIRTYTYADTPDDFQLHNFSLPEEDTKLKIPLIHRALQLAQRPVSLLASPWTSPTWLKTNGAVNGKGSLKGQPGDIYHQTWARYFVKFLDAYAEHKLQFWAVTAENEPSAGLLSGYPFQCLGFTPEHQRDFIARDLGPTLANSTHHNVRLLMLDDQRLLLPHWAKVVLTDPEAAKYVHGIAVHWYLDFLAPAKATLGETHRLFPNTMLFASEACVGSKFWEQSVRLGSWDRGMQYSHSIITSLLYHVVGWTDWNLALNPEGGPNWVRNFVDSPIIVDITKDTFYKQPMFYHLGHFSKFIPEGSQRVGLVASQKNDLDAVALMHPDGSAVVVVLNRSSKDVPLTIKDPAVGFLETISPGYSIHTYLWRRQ

| Structure (SMILES) | activity change, negative = inhibition | Potency |
| --- | --- | --- |
| COc1ccc(-c2nc(N3CCN(S(=O)(=O)c4ccccc4)CC3)c3ccccc3n2)cc1 | -1.92% |  |
| O=S(=O)(c1ccccc1)N1CCN(c2nc(-c3ccc(F)cc3)nc3cc(Cl)ccc23)CC1 | 3.68% |  |
| O=S(=O)(c1ccccc1C(F)(F)F)N1CCN(c2nc(-c3cccs3)nc3ccccc23)CC1 | -12.1% [at 57.5 µM] |  |
| OCCNc1nc(-c2cccs2)nc2ccccc12 | -5.11% |  |
| Cc1cccc(S(=O)(=O)N2CCN(c3nc(-c4cccs4)nc4ccccc34)CC2)c1 | -0.788% |  |
| CC(C)(C)C(=O)OCCNc1nc(-c2ccccc2)nc2ccccc12 |  | 8.91 µM (active) |
| O=S(=O)(c1ccc(Cl)cc1)N1CCN(c2nc(-c3ccc(Cl)cc3)nc3ccccc23)CC1 | -6.99% |  |
| O=S(=O)(c1ccc(Cl)cc1)N1CCN(c2nc(-c3ccc(F)cc3)nc3cc(Cl)ccc23)CC1 | -3.17% |  |
| O=S(=O)(c1ccc(Cl)cc1)N1CCN(c2nc(-c3cccc(Br)c3)nc3ccccc23)CC1 | -1.13% |  |
| COc1cccc(S(=O)(=O)N2CCN(c3nc(-c4cccs4)nc4ccccc34)CC2)c1 | 4.33% |  |
| O=S(=O)(c1ccc(Cl)cc1)N1CCN(c2nc(Nc3cc(Cl)ccc3O)nc3ccccc23)CC1 |  | 14.1 µM (active) |
| O=S(=O)(c1ccc(Cl)cc1)N1CCN(c2nc(-c3cccs3)nc3ccccc23)CC1 |  | inactive |
| Cc1ccc(S(=O)(=O)N2CCN(c3nc(-c4cccs4)nc4ccccc34)CC2)cc1 |  | inactive |
| c1csc(-c2nc(NCC3CCCO3)c3ccccc3n2)c1 (centres undefined) | -4.41% |  |
| O=S(=O)(c1ccc2c(c1)OCCO2)N1CCN(c2nc(-c3ccccc3)nc3ccccc23)CC1 | -8.13% |  |
| O=S(=O)(c1cccc(C(F)(F)F)c1)N1CCN(c2nc(-c3cccs3)nc3cc(Cl)ccc23)CC1 | -2.84% |  |
| Cc1ccc(-c2nc(N3CCN(S(=O)(=O)c4ccc(F)cc4)CC3)c3ccc(Cl)cc3n2)cc1 | -0.326% |  |
| Cc1ccc(S(=O)(=O)N2CCN(c3nc(-c4ccc(F)cc4)nc4cc(Cl)ccc34)CC2)cc1 | -2.41% |  |
| COc1ccc(S(=O)(=O)N2CCN(c3nc(-c4cccs4)nc4ccccc34)CC2)cc1 | -1.81% |  |
| O=S(=O)(c1cccs1)N1CCN(c2nc(-c3cccs3)nc3ccccc23)CC1 | 8.37% |  |

| Structure (SMILES) | activity change, negative = inhibition | Potency |
| --- | --- | --- |
| COc1ccc(-c2nc(N3CCN(S(=O)(=O)c4ccc(C)cc4)CC3)c3ccccc3n2)cc1 | 0.376% |  |
| O=S(=O)(c1ccc2ccccc2c1)N1CCN(c2nc(-c3cccs3)nc3ccccc23)CC1 | 3.55% |  |
| CC(C)(C)c1ccc(S(=O)(=O)N2CCN(c3nc(-c4cccs4)nc4ccccc34)CC2)cc1 | -6.34% |  |
| CC(C)C(C)NC(=O)CSc1nc2scc(-c3ccco3)c2c(=O)n1-c1ccccc1 (centres undefined) | 2.6% [at 57.5 µM] |  |
| S=C(NCCCc1cnc[nH]1)NCCCN(Cc1ccc(Cl)c(Cl)c1)c1ccc(Br)cn1 |  | 2.51 µM (active) |
| Cc1cc(C)cc(N(CC(=O)NC2CCCCCC2)S(=O)(=O)c2c(C)[nH]c(=O)[nH]c2=O)c1 |  | 1.58 µM (active) |
| O=S(=O)(Cc1ccccc1)N1CCN(c2nc(-c3cccs3)nc3ccccc23)CC1 | -7.06% |  |
| O=S(=O)(c1ccc(F)cc1)N1CCN(c2nc(-c3cccc(Br)c3)nc3ccccc23)CC1 | -3.8% |  |
| Cc1ccccc1S(=O)(=O)N1CCN(c2nc(-c3cccs3)nc3ccccc23)CC1 | -5.57% |  |
| NS(=O)(=O)c1ccc(S(=O)(=O)N2CCN(c3nc(-c4cccs4)nc4ccccc34)CC2)cc1 | -5.7% [at 57.5 µM] |  |
| O=S(=O)(c1cccc2ccccc12)N1CCN(c2nc(-c3cccs3)nc3ccccc23)CC1 | -3% |  |
| O=S(=O)(c1ccc(F)cc1)N1CCN(c2nc(-c3cccs3)nc3cc(Cl)ccc23)CC1 | 18.9% |  |
| O=S(=O)(c1ccc(F)cc1)N1CCN(c2nc(-c3ccc(F)cc3)nc3cc(Cl)ccc23)CC1 | 12.5% |  |
| O=S(=O)(c1ccc2c(c1)OCCO2)N1CCN(c2nc(-c3cccs3)nc3ccccc23)CC1 | -9.01% [at 57.5 µM] |  |
| N#Cc1ccc(S(=O)(=O)N2CCN(c3nc(-c4cccs4)nc4ccccc34)CC2)cc1 | 0.866% [at 57.5 µM] |  |
| COc1ccc(-c2nc(N3CCN(S(=O)(=O)c4ccc(F)cc4)CC3)c3ccccc3n2)cc1 | 2.48% |  |
| O=S(=O)(c1ccc(F)cc1)N1CCN(c2nc(-c3ccccc3)nc3cc(Cl)ccc23)CC1 | 11.3% |  |
| O=S(=O)(c1ccccc1Cl)N1CCN(c2nc(-c3cccs3)nc3ccccc23)CC1 | 1.47% |  |
| O=C(c1ccc2c(c1)OCCO2)N1CCN(c2nc(-c3cccs3)nc3ccccc23)CC1 | -8.39% |  |
